MITF primary – MITF inhibitors, primary screen, biochemical, AlphaScreen, human; inhibition, % at 2.6 µM; hit rate 0.91% among 650,000; AlphaScreen MITF homodimerization, bead proximity signal; AID 1259374, 2018; Microphthalmia-associated transcription factor (Homo sapiens), O75030; in the data active = inhibition above about 50%;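 note: 0% = vehicle wells with protein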
TEAD-YAP block – TEAD-YAP interaction inhibition, primary screen, TEAD-YAP interaction inhibitor project, luminescence, HEK-TIYL cells; inhibition, % at 9.12 µM; TEAD-Gal4/YAP UAS-luciferase luminescence; hit rate 1.4% among 640,000; in the data active = inhibition above about 32%;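 note: 0% = median of test compound wells and 100% = reference inhibitor wells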
FBW7 act – FBW7 E3 ligase activators, primary screen, biochemical, AlphaScreen, human; normalized activity (activation), % at 26.1 µM; hit rate 0.13% among 650,000; AlphaScreen FBW7–phospho-cyclin E peptide binding, activator screen; F-box/WD repeat-containing protein 7 (Homo sapiens), Q969H0; in the data active = normalized activity above about 1.9%;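 note: purified mutant Fbw7 with reduced substrate affinity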
Target sequence (Q969H0 whole entry, looked up): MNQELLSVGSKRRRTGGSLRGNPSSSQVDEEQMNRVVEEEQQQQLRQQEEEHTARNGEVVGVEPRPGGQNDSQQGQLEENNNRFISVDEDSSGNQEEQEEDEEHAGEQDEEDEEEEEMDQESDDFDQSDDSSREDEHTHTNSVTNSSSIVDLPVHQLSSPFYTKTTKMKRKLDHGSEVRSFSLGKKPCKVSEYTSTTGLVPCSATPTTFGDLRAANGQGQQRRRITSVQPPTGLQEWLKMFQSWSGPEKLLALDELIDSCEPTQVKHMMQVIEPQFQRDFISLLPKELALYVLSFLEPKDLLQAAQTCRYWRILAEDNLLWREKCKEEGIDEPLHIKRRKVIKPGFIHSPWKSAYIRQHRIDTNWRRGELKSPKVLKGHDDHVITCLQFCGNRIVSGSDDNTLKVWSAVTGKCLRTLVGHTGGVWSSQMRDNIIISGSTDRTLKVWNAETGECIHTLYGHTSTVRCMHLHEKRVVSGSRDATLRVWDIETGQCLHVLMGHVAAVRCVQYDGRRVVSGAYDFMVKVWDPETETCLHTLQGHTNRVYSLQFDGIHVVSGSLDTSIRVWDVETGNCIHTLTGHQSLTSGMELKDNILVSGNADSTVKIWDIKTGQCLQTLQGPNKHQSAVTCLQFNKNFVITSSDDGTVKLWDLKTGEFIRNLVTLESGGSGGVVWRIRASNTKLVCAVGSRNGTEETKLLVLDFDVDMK
GPR151 activ – activators of human GPR151, primary screen, cell-based, PathHunter beta-arrestin, luminescence; activation, % at 11.2 µM; AID 1508602, 2020; hit rate 1% among 650,000; PathHunter beta-arrestin GPR151 cells; G-protein coupled receptor 151 (Homo sapiens), Q8TDV0; in the data active = activation above about 4.9%;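 note: 0% = median of compound wells and 100% = cells with positive control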
Active calls of the source: *. The list is not random: actives were taken first. Their share in the collection is about 3.4%.

SMILES | MITF primary | TEAD-YAP block | FBW7 act | GPR151 activ
COC(=O)c1c(NC(=O)c2ccccc2Cl)sc(C)c1C | 21 | 2 | 0 | 3
Cc1ccc(Cl)cc1N1CCN(C(=O)c2ccc3c(c2)NC(=O)CS3)CC1 | 11 | 60* | 0 | 1
Cc1cc(C)n(Cc2ccc(C(=O)N/N=C/c3ccc(O)cc3O)cc2)n1 | 19 | 61* | -1 | 0
CCOC(=O)/C=C/C(=O)Nc1cc(Cl)c(Cl)cc1Cl | -1 | 58* | 0 | 1
COc1ccccc1-c1csc(NC(=O)c2cc([N+](=O)[O-])ccc2Cl)n1 | -3 | 34* | 0 | 1
COc1ccc(-c2nc(N)c3ncn(-c4ccccc4)c3n2)cn1 | -3 | -4 | 0 | 0
Cc1nc(C)n(-c2ccc(Nc3nccc(-c4cccc(-n5ccnn5)c4)n3)cc2)n1 | 15 | 44* | 0 | 4
CC(=O)Nc1cccc(-c2cnc3c(N4CCOCC4)nccn23)c1 | 11 | 79* | -1 | -1
COc1ccc2[nH]c(C)cc(=O)c2c1 | 12 | 11 | 0 | 1
Cc1ccc(NC(=O)c2cc([N+](=O)[O-])cc(Cl)c2O)c(C)c1 | 6 | 53* | 0 | -9
Cc1cccc(C(=O)NC(=S)Nc2ccc(C(=O)O)cc2)c1 | -10 | -12 | 0 | -1
Cc1ccc(NC(=O)CN(C)C(=O)COc2ccc(C#N)cc2)cc1 | 8 | 4 | 0 | 0
CCCCOC(=O)c1ccc(Nc2nc(C)c([N+](=O)[O-])c(Nc3ccc(C(=O)OCCCC)cc3)n2)cc1 | -4 | 0 | 0 | 2
Cc1csc(NC(=O)c2cc3c(s2)CCC(C)C3)n1 (stereo not given) | -3 | 74* | 0 | -6
COCCNC(=S)N/N=C/c1ccc(N2CCOCC2)cc1 | -1 | 64* | 0 | -1
CCOC(=O)c1c(C)nc2n(C)c3ccccc3n12 | -2 | 2 | 0 | 0
COc1cc(/C=N/NC(=O)c2ccccc2NC(=O)c2ccc([N+](=O)[O-])cc2)ccc1O | -10 | 72* | 0 | -2
O=P(CCO)(c1ccccc1)c1ccccc1 | 17 | 1 | 0 | -2
CCc1cc(=O)oc2cc(OC(C)C(=O)OC)c(Cl)cc12 (stereo not given) | 7 | -5 | 0 | 0
CCN1/C(=C/c2ccc3cc(C)ccc3[n+]2C)Sc2ccc3ccsc3c21 | 23 | 76* | -1 | 3
Cc1ccc(NS(=O)(=O)c2cc(C(=O)Nc3ccccc3)ccc2Br)cc1 | -6 | 39* | 0 | 1
COc1ccc(CCNc2cc(-c3csc4ccccc34)nc(N)n2)cc1 | 8 | 57* | 1 | 2
COc1cc(N2CCOCC2)ccc1Nc1cc(Nc2ccccc2C(N)=O)c(C(F)F)cn1 | -5 | -11 | 0 | 0
COc1ccc(CCNc2ncnc3nc(N4CCN(Cc5ccc6c(c5)OCO6)CC4)[nH]c23)cc1 | 3 | 12 | 0 | 2
Cc1ccc(C(=O)C[n+]2cc(-c3ccc(C)cc3)n3c2CCCCC3)cc1 | 10 | 86* | 0 | -1
SMILES | MITF primary | TEAD-YAP block | FBW7 act | GPR151 activ
O=C(NC1CCN(Cc2ccccc2)CC1)c1cnc(NC2CCN(Cc3ccccc3)CC2)s1 | 14 | 1 | 0 | -2
Cc1cc(C)c(C#N)c(SCC(=O)Nc2ccccn2)n1 | 9 | 86* | 0 | -1
COc1cc(C2=N/C(=C\C=C\c3ccccc3)C(=O)O2)cc(OC)c1OC | 7 | 13 | 0 | 0
O=C(Nc1ccc(F)c(F)c1F)c1ccc(S(=O)(=O)C(F)F)cc1 | -7 | -33 | 0 | -1
O=C(Nc1ccc(Cl)cc1)Nc1ccc(S(=O)(=O)Nc2ncccn2)cc1 | -23 | -2 | 2.5* | -1
COc1ccccc1N1CCN(C(=O)c2ncoc2-c2ccccc2C(F)(F)F)CC1 | -17 | 51* | 0 | 0
CNC(=O)CSc1nnc(COc2ccccc2OC)n1C | -8 | 2 | 0 | 0
COc1cc(OC)cc(C(=O)N/N=C(\C)CC(=O)Nc2ccc(Br)cc2)c1 | 13 | 54* | 0 | 1
NC(=O)CSc1nc2sc3c(c2c(=O)n1-c1cccc2ccccc12)CCCC3 | 2 | 38* | 0 | 0
COc1cc(/C=C(\C(=O)c2ccc(C)cc2)c2nc3ccccc3o2)cc(OC)c1OC | 8 | 69* | 0 | 1
Nc1c(C(=O)c2ccc(F)cc2)sc2nc(-c3ccccc3)cc(-c3ccco3)c12 | 63* | 7 | 0 | 2
COCc1cc(C)nc2sc3c(c12)NC(=O)Cn1c-3nc2ccccc21 | -13 | -6 | 0 | -2
O=C1C=C(Nc2cccc(C(=O)O)c2)c2ccccc2C1=O | 3 | 2 | 0 | 1
CCCCC(=O)Nc1ccc(Nc2nc(C)cc(N3CCCC3)n2)cc1 | -18 | 65* | 0 | 0
COCCc1nnc(NC(=O)Nc2ccc(Cl)cc2)s1 | 14 | -1 | 1 | 0
COc1ccc(-c2noc(N(C)CC(=O)Nc3ccc(F)c(Cl)c3)n2)cc1 | 8 | -10 | 0 | 1
C(=N\N1CCN(Cc2cccc3ccccc23)CC1)/c1ccncc1 | 14 | -15 | 0 | -1
O=C(Nc1cccc(N2CCC(NCc3cccc(-n4cccn4)c3)CC2)c1)C1CC1 | -2 | 10 | 0 | -1
Cc1ccc(C)c(-n2c3nc(=O)[nH]c(=O)c-3cc3cc([N+](=O)[O-])ccc32)c1 | 9 | 57* | 0 | -1
COc1cc2cc3c(N)c(C(=O)Nc4nc(C)cs4)sc3nc2cc1OC | -26 | -5 | 0 | 1
Cn1c(Nc2nc(Nc3ccc(N4CCOCC4)cc3)c3ncn(-c4ccsc4)c3n2)nc2ccccc21 | 9 | 35* | 0 | 0
COc1ccc(S(=O)(=O)NCC2CCCN(Cc3ccncc3)C2)cc1 (stereo not given) | -4 | 6 | 0 | 1
O=C(NC1CC1)c1ccc(-c2nc(NCCCN3CCCC3=O)c3ncn(-c4ccsc4)c3n2)cc1 | 17 | 42* | 0 | 1
CC(=O)N(/C=C1/Sc2ccccc2C1=O)c1ccc(C)cc1 | 12 | 59* | 0 | -3
OC(c1nnc(-c2ccccc2)o1)c1ccc(Cl)cc1Cl (stereo not given) | 4 | 10 | 0 | -1
SMILES | MITF primary | TEAD-YAP block | FBW7 act | GPR151 activ
Cc1cc(N2CCCCC2)nc(NCCNC(=O)c2ccco2)n1 | -8 | 41* | 0 | 2
c1cnc2ccc(Nc3nc(Nc4ccc5c(c4)OCO5)c4ncn(-c5ccsc5)c4n3)cc2c1 | -10 | 45* | 8.5* | 1
O=C(OC[C@H]1O[C@H](OC(=O)c2cc(O)c(O)c(OC(=O)c3cc(O)c(O)c(O)c3)c2)[C@H](OC(=O)c2cc(O)c(O)c(OC(=O)c3cc(O)c(O)c(O)c3)c2)[C@@H](OC(=O)c2cc(O)c(O)c(OC(=O)c3cc(O)c(O)c(O)c3)c2)[C@@H]1OC(=O)c1cc(O)c(O)c(OC(=O)c2cc(O)c(O)c(O)c2)c1)c1cc(O)c(O)c(OC(=O)c2cc(O)c(O)c(O)c2)c1 | 112* | 4 | 0 | 0
COc1ccc(C(=O)c2sc3nc(C)ccc3c2N)cc1OC | -13 | 33* | 0 | 0
O=C(N/N=C/c1ccc([N+](=O)[O-])s1)c1ccc(F)cc1 | -7 | 45* | 0 | 1
CSc1nc(N)c2c(n1)NC1=C(C(=O)CC(C)(C)C1)C2c1cccs1 (stereo not given) | 9 | 49* | 0 | 0
O=C(NC1CCN(Cc2ccccc2)CC1)C1CCCO1 (stereo not given) | 4 | 6 | 0 | -1
N#Cc1ccccc1NC(=O)N1CCN(c2ccc3cccc(-c4ccsc4)c3n2)CC1 | 5 | -3 | 0 | 3
COc1ccc(-c2nc(NCCOc3ccccc3)c3ncn(C4CCCCC4)c3n2)cn1 | 0 | -7 | 0 | 0
COc1ccc(CCNc2cc(N3CCN(C(C)=O)CC3)ccc2[N+](=O)[O-])cc1OC | -10 | 46* | 0 | 1

Screening data from PubChem.
